DT40 TDP1 no CPT: qHTS for Inhibitors of human tyrosyl-DNA phosphodiesterase 1 (TDP1): qHTS in cells in absence of CPT; DT40 Tdp1-/- hTDP1 cells, no CPT, ATP luminescence, 48 h; Potency, µM (doses to about 46.2 µM), inactives show top-dose activity change, negative = growth inhibition, usual class: inhibitors; 420,000 compounds, 15% hits; AID 686978, 2013; note: potency is the fitted concentration of half-maximal effect; nearly all actives have a fitted effect of over 55% in size
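Growth kinetics read by CellTiter-Glo luminescence after ≥48 hr at 37 °C. Cells: DT40 Tdp1-/- stably carrying human TDP1, 400 per well, compound exposure in the absence of CPT (DMSO vehicle).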
RORg inh: blocks mouse ROR gamma transcriptional activity; Potency, µM (doses to about 53.6 µM), inactives show at the highest dose activity change, negative = inhibition, usual class: inhibitors; P51450; Drosophila S2 Gal4-RORgamma UAS-luciferase reporter, 20 h; AID 2551; 310,000 compounds, 5.4% hits; note: potency is the fitted concentration of half-maximal effect; nearly all actives have a fitted effect of over 60% in size
Target sequence (P51450 whole entry, looked up, the tested form may be a part): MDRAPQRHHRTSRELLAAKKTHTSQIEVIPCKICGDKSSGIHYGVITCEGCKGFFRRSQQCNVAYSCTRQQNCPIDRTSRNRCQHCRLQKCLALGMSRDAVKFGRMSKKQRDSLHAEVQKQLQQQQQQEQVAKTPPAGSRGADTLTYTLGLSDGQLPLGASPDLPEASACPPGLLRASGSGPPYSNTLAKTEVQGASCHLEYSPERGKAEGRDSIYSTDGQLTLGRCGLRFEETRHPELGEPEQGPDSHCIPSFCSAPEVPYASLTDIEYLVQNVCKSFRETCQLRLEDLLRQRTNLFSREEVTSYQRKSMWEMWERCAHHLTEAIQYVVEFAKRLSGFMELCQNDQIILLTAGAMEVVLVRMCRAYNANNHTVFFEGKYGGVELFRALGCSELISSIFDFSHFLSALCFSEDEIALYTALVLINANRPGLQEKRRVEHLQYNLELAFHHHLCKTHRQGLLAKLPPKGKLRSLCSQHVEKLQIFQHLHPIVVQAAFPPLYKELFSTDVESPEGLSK
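Schneider cells (Drosophila), stable Gal4 DBD–ROR gamma + UAS-luc; 1 hr cmpd preincubation; Cu2+ induction 700 uM final; 20 hr ambient; luminescence.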
TDP1 cell CPT: growth inhibition of DT40 Tdp1-/-;hTDP1 cells with camptothecin (screen for TDP1 inhibitors); chicken DT40 Tdp1-/-;hTDP1 cells + 20 nM CPT, ATP luminescence, 48 h; Potency, µM (titrated, usually from 46.2 µM), inactives show at the highest dose activity change, negative = growth inhibition, actives largely listed as inhibitors; 420,000 compounds, 12% hits; AID 686979; note: potency is the fitted concentration of half-maximal effect; nearly all actives have a fitted effect of over 55% in size
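Cell growth measured by CellTiter-Glo luminescence after a minimum 48 h, 37 C compound exposure with 20 nM CPT in Tdp1-knockout DT40 cells stably expressing hTDP1, seeded 400/well; qHTS titration format.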
Gal4-VP16 FLuc: counter-screen for ROR gamma inhibitors: Gal4-VP16 reporter; Drosophila S2 Gal4-VP16 UAS-luciferase, luminescence, 20 h; Potency, µM (doses to about 53.6 µM), without a hit: at the highest dose activity, negative = inhibition, usual class: inhibitors; 310,000 compounds, 3.5% hits;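 note: Gal4-VP16 expression switched on by copper sulfate through the metallothionein promoter; potency is the fitted concentration of half-maximal effect; nearly all actives have a fitted effect of over 50% in size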
IL-1B inflam inh: blocks inflammasome-driven IL-1 beta release; AID 743279; activity change, % at 57.5 µM; THP-1 LPS/ATP IL-1B secretion, AlphaLISA, 16 h; stronger effect = lower value; 360,000 compounds, 4.7% hits; in the data active = activity change below about -50%; inconclusive = mostly about -30% to -49%
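THP-1 cells pretreated 1 hr with compounds (up to 57.5 uM final), then stimulated with LPS (250 ng/mL final) plus ATP (1.25 mM final); secreted IL-1B measured by AlphaLISA after 16 hr, decreased signal indicating inhibition.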
ELG1 DNA repair: blocks ELG1-dependent DNA repair in HEK293T cells; HEK293T ELG1-luciferase reporter, luminescence, 16 h; DNA damage induced by 5-fluorouridine; Potency, µM (titrated, usually from 46.1 µM), without a hit: top-dose activity change, negative = inhibition, most hits filed as inhibitors; 330,000 compounds, 2.3% hits; AID 504467; note: potency is the fitted concentration of half-maximal effect; nearly all actives have a fitted effect of over 55% in size
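Overnight (16 hr) co-exposure of 2,000 cells/well to 5-fluorouridine and compound at 37 °C preceded detection. Luciferase was quantified via ONE-Glo luminescence; loss of signal denotes inhibition.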
Active calls of the source: *; i = inactive; ? = inconclusive; . = no result shown; [ ] = remark or other dose. The list is not random: actives were taken first. Their share in the collection is about 21%. Unless noted, calls come from the whole dose curve; as a rule, active = well fitted curve in the direction sought with a large enough effect; inconclusive = small, poorly fitted or top-dose-only effect, or another doubt; inactive = no such curve, though single readings can be large; an effect the other way counts as inactive or inconclusive. % is set by controls: 0 for no effect and ±100 for the full control effect.

SMILES | DT40 TDP1 no CPT | RORg inh | TDP1 cell CPT | Gal4-VP16 FLuc | IL-1B inflam inh | ELG1 DNA repair
Cn1c(SCC(=O)Nc2ccc(Cl)cn2)nnc1C1CC1 | 24% | 31% | -1% | 4% | -78* | -2%
Cc1ccc2c(C)c(C(=O)N3CCC(C(N)=O)(N4CCCCC4)CC3)oc2c1C | 21µM* | . | ? | . | -9 | .
Cn1nc(C(=O)NCc2cccc(F)c2)cc1C(=O)NCc1cccc(F)c1 | ? | . | -14% | . | -5 | 12µM*
O=C(COC(=O)C1=Cc2ccccc2OC1)NCc1ccc(F)cc1 | -2% | . | 7% | . | 14 | .
Cc1cccc(N2CCN(C(=O)CSc3ccsc3[N+](=O)[O-])CC2C)c1 (stereo unspecified) | ? | 3%[10 µM] | -1% | -6% | -73* | ?
CC1=NN(/C(=N\c2nnc(C)s2)Nc2ccc(C(C)(C)C)cc2)[C@H](c2ccc(C)cc2)S1 | ? | 18µM* | 18µM* | ? | ? | ?
CC(C)(C)NC(=O)COC(=O)c1snc(C(=O)NC2CCCCC2)c1N | -13% | -37% | -14% | 5.6µM* | ? | ?
CN(C)CCNC(=O)c1cccc(-c2cccc3nncn23)c1 | -1% | . | -20% | . | -16 | .
O=C(COc1ccccc1C(=O)Nc1ccccc1)Nc1cccc([N+](=O)[O-])c1 | ? | . | 13µM* | . | . | .
CCc1ccccc1NC(=O)Nc1cc(C(=O)NCc2ccccc2OC)ccc1N1CCCC1 | ? | . | 15µM* | . | . | .
COc1ccc(C2CC(c3ccccc3)=NN2c2ccc(S(N)(=O)=O)cc2)cc1OC (stereo unspecified) | ? | 8% | ? | -4% | -30 | -20%
Fc1cccc(CCN2CCNC[C@@H]2c2ccccc2)c1 | ? | . | ? | . | 0 | 13%
O=C(CCn1ccc2cc(S(=O)(=O)N3CCCC3)ccc21)NCCc1ccccc1 | ? | 15% | ? | 14% | 17 | -3%
COc1cc(CN2CCCC(N3CCN(c4ccccc4C)CC3)C2)ccc1O (stereo unspecified) | ? | -1% | 13µM* | -9% | -6 | -20%
Cc1sc(NC(=O)Cc2ccc3c(c2)OCO3)nc1-c1ccc2c(c1)CCN2C(=O)c1cccc(F)c1 | 9.2µM* | 9% | 12µM* | -1% | 5 | ?
CC(=O)Nc1ccc(NC(=O)CN(c2ccc([N+](=O)[O-])cc2)S(=O)(=O)c2ccccc2)cc1 | -15% | 6% | -3% | 5% | -10 | 4%
COc1ccc(-n2c(CNC(=O)c3cccc4ccccc34)nnc2SC)cc1 | -21% | . | 9% | . | . | .
CCOC1=C2CN(S(=O)(=O)c3ccc(C)cc3)C(c3cccc(Cl)c3)CC2NC(c2ccccc2)C1 (stereo unspecified) | ? | . | 18µM* | . | -15 | .
Cc1cc(C(=O)NCC2CCC3(CCN(Cc4ccc5ccccc5c4)CC3)O2)n(C)n1 (stereo unspecified) | 16µM* | . | 21µM* | . | . | .
C=CC(COCc1ccccc1)N(C(=O)OC(C)(C)C)S(=O)(=O)c1ccccc1Br (stereo unspecified) | 16µM* | 39% | ? | -4% | -4 | 28%
Cn1c(=O)[nH]c(=O)c2c1nc(N1CCCC1)n2CCCSc1nc2ccccc2o1 | ? | 3% | 23µM* | -4% | 12 | ?
O=C(CN(Cc1ccccc1Cl)C(=O)Cn1nnc(-c2cccs2)n1)NCC1CCCO1 (stereo unspecified) | -18% | 1%[10 µM] | -26% | -2% | -5 | -17%
CC(C)(C)NC(=O)CSc1ccc(C(C)(C)C)cc1 | -23% | 146% | -18% | ? | 10 | -5%
Cc1cc(S(=O)(=O)Nc2ccc(-c3ccc(N4CCCCC4)nn3)cc2)c(C)cc1Cl | ? | . | 13µM* | . | . | .
O=C(Nc1cccc(S(=O)(=O)N2CCOCC2)c1)c1ccc2ccccc2n1 | ? | 25% | ? | -11% | -16 | -13%
SMILES | DT40 TDP1 no CPT | RORg inh | TDP1 cell CPT | Gal4-VP16 FLuc | IL-1B inflam inh | ELG1 DNA repair
CNC(=O)C1CCC(Cn2c(=O)c3sccc3n(CC(=O)Nc3ccccc3)c2=O)CC1 (stereo unspecified) | -23% | . | 1% | . | . | .
Cc1ccc(Cc2c(-c3ccco3)nc3c(C)cc(Br)cn23)cc1 | 6.5µM* | . | 3.7µM* | . | -70* | .
COc1ccc(Br)c(C(=O)OCC(=O)NC2CCCCCC2)c1 | 12% | . | ? | . | 0 | -21%
COc1ccc(CNC(=S)Nc2cc(C)cc(C)c2)cc1 | ? | 4µM* | ? | 13µM* | -25 | -13%
Cc1cc2nc(-c3cccc(NC(=O)COc4ccc(Cl)c(C)c4)c3)oc2cc1C | -16% | . | -28% | . | . | .
O=C(C[C@@H]1C[C@H]2c3cc(NC(=O)NC4CCCCC4)ccc3O[C@H]2[C@H](CO)O1)NC1CCCCC1 | 15µM* | . | ? | . | ? | .
CCOc1ccc(N(CC(=O)NCc2cccnc2)S(=O)(=O)c2ccc(F)cc2)cc1 | -14% | 1% | -15% | 1% | i | -3%
c1ccc(-c2c(-c3ccccc3)n(Cc3ccco3)c3ncnc(NCCCn4ccnc4)c23)cc1 | ? | -29% | ? | 16µM* | -98* | ?
CC(/C=C/c1ccccc1)=N\NC(=O)c1ccc2c(c1)OCCO2 | ? | 13µM* | ? | ? | -11 | 3%
COc1ccc(N/C(=N/c2nc(C)cc(C)n2)NC(=O)c2ccccc2)cc1 | ? | 3% | -27% | -3% | 58 | 4%
Cc1noc(C)c1COc1ccccc1C(=O)N(C)Cc1ccco1 | ? | . | ? | . | 0 | ?
COc1ccc(CCC(=O)OCC(=O)Nc2sccc2C#N)cc1 | -16% | . | -3% | . | 29 | ?
CC(=O)c1ccc(NC(=O)CN2C(=O)NC(C)(C3CCCCC3)C2=O)cc1 (stereo unspecified) | 9% | . | -6% | . | 0 | 18%
CCCCCCn1cc(CN2CC(N3CCN(C4CCN(C)CC4)CC3)CS2(=O)=O)nn1 (stereo unspecified) | -9% | . | 0% | . | 33 | .
CC1(C(=O)NS(=O)(=O)c2ccc(F)cc2F)CCN1C(=O)C/C=C/c1ccccc1 (stereo unspecified) | -15% | . | -8% | . | 0 | .
CCCn1c(CN2CCN(C(=O)OCC)CC2)nc2cc(NC(=O)C(C)C)ccc21 | 12µM* | -5% | 21µM* | -1% | 0 | ?
Cc1ccc(CSc2ccc(S(=O)(=O)N3CCOCC3)cn2)cc1 | 5% | . | -1% | . | 12 | 14%

Screening data as filed in PubChem.
